From PubChem BioAssay
The full list was thinned out, with hits kept by preference.
CHX counter: Cycloheximide Counterscreen for Small Molecule Inhibitors of Shiga Toxin | cell reporter, cycloheximide protein synthesis inhibition counterscreen | max response, % | 12% of 300,000 active | AID 2314, 2010; in the data active = max response mostly above about 13%, no sharp cut-off; inactive = mostly below about 14%; note: read at 38.3 µM for the half of the compounds with a filed dose
Shiga toxin inh: A qHTS for Small Molecule Inhibitors of Shiga Toxin; inhibition, % at 38.7 µM; Vero cells, Shiga toxin protein synthesis inhibition reporter; 9.2% of 290,000 active; in the data active = inhibition mostly above about 28%, no sharp cut-off; inactive = mostly below about 43%
NS1 function inh: qHTS Assay for Inhibitors of Influenza NS1 Protein Function; Potency, µM (doses to about 46.1 µM); AID 2326, 2010; 0.4% of 270,000 active; note: actives are rising curves; nearly all actives have a fitted effect of over 50% in size
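Read-out: OD600 growth recovery of NS1-expressing budding yeast. Cells grown overnight at 30C in -URA glucose medium, washed, resuspended and diluted 1:100 in 2% galactose assay medium, pH 6.0. Same strain lacking NS1 served as positive control.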
LmPK inhibitor: qHTS Assay for Inhibitors of Leishmania Mexicana Pyruvate Kinase (LmPK) | purified LmPK, Kinase-Glo ATP luminescence, 1 h | Potency, µM (titrated, usually from 57.5 µM), usual class: inhibitors | 0.37% of 290,000 active | AID 1721, 2009; active = well fitted curve in the direction sought with a large enough effect; inconclusive = small, poorly fitted or top-dose-only effect, or another doubt; inactive = no such curve, though single readings can be large; an effect the other way counts as inactive or inconclusive
Target sequence (Q27686 whole entry, looked up): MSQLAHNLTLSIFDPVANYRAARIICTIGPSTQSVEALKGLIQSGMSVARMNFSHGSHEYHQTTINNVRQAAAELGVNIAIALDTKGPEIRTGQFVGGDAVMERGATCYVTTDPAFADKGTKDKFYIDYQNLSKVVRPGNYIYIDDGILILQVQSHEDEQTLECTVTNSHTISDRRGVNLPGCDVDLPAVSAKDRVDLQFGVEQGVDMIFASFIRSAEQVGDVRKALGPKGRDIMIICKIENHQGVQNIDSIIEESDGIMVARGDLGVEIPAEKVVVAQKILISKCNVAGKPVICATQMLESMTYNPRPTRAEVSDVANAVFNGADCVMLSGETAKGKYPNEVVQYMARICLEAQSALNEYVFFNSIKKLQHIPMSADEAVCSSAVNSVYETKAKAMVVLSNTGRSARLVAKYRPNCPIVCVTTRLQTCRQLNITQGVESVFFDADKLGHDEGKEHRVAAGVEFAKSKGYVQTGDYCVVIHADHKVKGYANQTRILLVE
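In 50 mM imidazole pH 7.2 with 7 mM MgCl2, LmPK (0.1 nM) turned over PEP (0.5 mM) and ADP (0.1 mM) for 1 h at room temperature. Luciferase read-out of ATP.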
Tb PYK inh: qHTS of Trypanosoma Brucei Inhibitors | pyruvate kinase (Trypanosoma brucei), Q57TT1 | TbPYK enzyme, Kinase-Glo Plus ATP luminescence, 45 min | Potency, µM (titrated, usually from 76.8 µM), usual class: inhibitors | 0.12% of 410,000 active | AID 624173, 2012; active = well fitted curve in the direction sought with a large enough effect; inconclusive = small, poorly fitted or top-dose-only effect, or another doubt; inactive = no such curve, though single readings can be large; an effect the other way counts as inactive or inconclusive; note: nearly all actives have a fitted effect of over 50% in size
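Assay buffer: 50 mM TEA pH 7.2, 100 mM KCl, 10 mM MgCl2, 0.05% BSA, 0.01% Tween-20. Pyruvate kinase from T. brucei plus substrate met compound, then ADP (130 uM final). Luminescence was read post 45 min RT.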
SARS PLpro yeast: qHTS of Yeast-based Assay for SARS-CoV PLP | S. cerevisiae expressing SARS-CoV PLpro, growth rescue | Potency, µM (top dose mostly 32.9 µM), most hits filed as activators | 0.19% of 330,000 active | AID 485353, 2010; note: nearly all actives have a fitted effect of over 55% in size
Each line names hits and unclear results; the compound was inactive in the other large screens. Unless noted, calls come from the whole dose curve.

O=C(COC(=O)c1cc2ccccc2oc1=O)Nc1cccc(S(=O)(=O)N2CCCCCC2)c1	CHX counter 27, Shiga toxin inh 64
O=C(CSc1ccc(-c2ccccc2)nn1)N1CCCCC1	CHX counter 31, Shiga toxin inh 72, Tb PYK inh inconclusive (no result: NS1 function inh)
O=C(Nc1nc2ccccc2s1)c1ccccc1	CHX counter 28, Shiga toxin inh 91
COc1ccc(Cl)cc1NC(=S)NCCc1ccc(F)cc1	none
CCN(CC)c1ccc(NC(=O)c2cc3ccccc3o2)c(C)c1	CHX counter 26, Shiga toxin inh 59
Cc1c(/C=N/Nc2ccc(C(=O)O)cc2)c2ccccc2n1C	CHX counter 42
O=C(O)c1ccccc1OS(=O)(=O)O	none (no result: NS1 function inh, LmPK inhibitor, Tb PYK inh, SARS PLpro yeast)
O=C(Cc1ccccc1F)Nc1nc(-c2cccs2)cs1	CHX counter 37, Shiga toxin inh 50
CC(=O)c1cccc(NC(=O)C2(C)Cc3c(-c4ccccc4)ccnc3O2)c1 (configuration not stated)	none (no result: CHX counter, Shiga toxin inh, NS1 function inh, LmPK inhibitor, SARS PLpro yeast)
N#Cc1cccc(Cn2nnc(-c3ccccc3)n2)c1	CHX counter 13
CCS(=O)(=O)Nc1cccc(C2=NN(C(C)=O)C(c3cccs3)C2)c1 (configuration not stated)	none
O=C(Nc1ccc(Cl)cc1)c1cc(-c2cccs2)on1	CHX counter 8.3
COC(=O)c1cccc(C(=O)Nc2cnc3ccccc3c2)n1	none
CCCCn1c(SCC(=O)c2ccc3c(c2)OCCO3)nnc1-c1ccco1	Tb PYK inh inconclusive
Nc1ccc(Nc2nc(-c3ccncc3)cs2)cc1	CHX counter 34
Cc1cc2n(n1)SC(Nc1ccc(F)c(Cl)c1)N2 (configuration not stated)	CHX counter 32, Shiga toxin inh active
Cc1ccnc(NS(=O)(=O)c2ccc(NC(=O)/C=C/c3cccs3)cc2)n1	none
COc1ccc(CCNc2ncnc3sccc23)cc1OC	none (no result: NS1 function inh)
Cc1ccc(NC(=O)C2=C(O)c3ccccc3N(C)S2(=O)=O)cc1	CHX counter 34
Cc1ccc(NC(=O)C(=O)NC2CCCCC2)cc1	CHX counter 11.7
Nc1cccc(-c2nc3ncccc3o2)c1	CHX counter 31, Shiga toxin inh 56
CNc1nnc(-c2cccc(N(C)C)c2)s1	CHX counter 46, Shiga toxin inh 122
O=C(NCCc1ccc(Cl)cc1)c1cccs1	CHX counter 42.5, Shiga toxin inh 133.6 (no result: NS1 function inh)
c1ccc(Nc2nc(-c3ccncc3)cs2)cc1	CHX counter 60, Shiga toxin inh 47
Brc1c(OCCOCCn2cncn2)ccc2ccccc12	CHX counter 20.3, Shiga toxin inh 26.7
COC(=O)c1ccccc1-c1ccc(C=O)o1	none
CCOc1ccc(-c2nc(C#N)c(NC3CC3)o2)cc1	CHX counter 42, Shiga toxin inh 117
O=C(COc1ccccc1)Nc1ccccc1Oc1ccccc1	none
Cc1ccc(-c2nn(-c3ccccc3)cc2/C=N/NS(=O)(=O)c2ccccc2)cc1	CHX counter 36.1
COc1cc(/C=N/NC(=O)c2ccc3c(c2)OCO3)ccc1O	CHX counter 63, Shiga toxin inh 81, NS1 function inh inconclusive
CCn1cc(C(=O)N(C)Cc2ccccc2)c(=O)c2cc(S(=O)(=O)N3CCCCC3)ccc21	none (no result: CHX counter, Shiga toxin inh, NS1 function inh, LmPK inhibitor, SARS PLpro yeast)
COc1ccc(F)cc1CN1CCN(C(=O)c2ccc(S(=O)(=O)N3CCCCCC3)cc2)CC1	none (no result: CHX counter, Shiga toxin inh, NS1 function inh, LmPK inhibitor, SARS PLpro yeast)
O=[N+]([O-])c1ccc2nc(NN=Cc3ccc(O)cc3)sc2c1	none (no result: CHX counter, Shiga toxin inh, NS1 function inh, LmPK inhibitor, SARS PLpro yeast)
Cc1cc(C)nc(SCC(=O)Nc2nc(-c3ccccc3)c(-c3ccccc3)o2)n1	none
CCSC[C@H](NC(=O)[C@H](C)NC(=O)[C@@H](N)Cc1ccc(O)cc1)C(=O)N[C@@H](CC(=O)O)C(=O)N[C@H](C(=O)N[C@@H](C)C(=O)N[C@H](C(=O)N[C@@H](CSCC)C(=O)N[C@H](C(=O)N[C@H](C(=O)N[C@@H](Cc1cnc[nH]1)C(=O)N[C@@H](CCCNC(=N)N)C(=O)N[C@@H](CC(C)C)C(=O)N[C@@H](C)C(=O)NCC(=O)N[C@@H](CC(C)C)C(=O)N[C@@H](CC(C)C)C(=O)N[C@@H](CO)C(=O)N[C@@H](CCCNC(=N)N)C(=O)N[C@@H](CO)C(=O)NCC(=O)NCC(=O)N[C@H](C(=O)N[C@H](C(=O)N[C@@H](CCCCN)C(=O)N[C@@H](CC(N)=O)C(=O)N[C@@H](CC(N)=O)C(=O)N[C@@H](Cc1ccccc1)C(=O)N[C@H](C(=O)N1CCC[C@H]1C(=O)N[C@H](C(=O)N[C@@H](CC(N)=O)C(=O)N[C@H](C(=O)NCC(=O)N[C@@H](CO)C(=O)N[C@@H](CCCCN)C(=O)N[C@@H](C)C(=O)N[C@@H](Cc1ccccc1)C(N)=O)C(C)C)[C@@H](C)O)C(C)C)C(C)C)C(C)C)[C@@H](C)O)C(C)C)[C@@H](C)O)[C@@H](C)O	none (no result: NS1 function inh, LmPK inhibitor, Tb PYK inh, SARS PLpro yeast)
O=C(NCCC1=CCCCC1)c1cnsn1	CHX counter 35, Shiga toxin inh 46
COc1ccc(-n2nc(C(=O)NCC(=O)N3CCN(Cc4ccccc4)CC3)c3ccccc3c2=O)cc1OC	none
Cc1[nH]n(-c2ccccc2)c(=O)c1/C=N/NC(=O)c1cccc([N+](=O)[O-])c1	none
CCc1ccc(C(=O)N2CCN(c3ccc(NC(=O)c4ccco4)cc3)CC2)cc1	none
CCCCn1c(NC(=O)c2ccccc2)nc2ccccc21	none
C[C@H](CO)N1C[C@H](C)[C@@H](CN(C)C(=O)c2ccccn2)Oc2cc(Br)ccc2S1(=O)=O	none (no result: CHX counter, Shiga toxin inh, NS1 function inh, LmPK inhibitor, SARS PLpro yeast)
Cc1cccc(Nc2nnc(-c3ccc(C)c(S(=O)(=O)N4CCOCC4)c3)c3ccccc23)c1	none (no result: CHX counter, Shiga toxin inh, NS1 function inh, LmPK inhibitor, SARS PLpro yeast)
O=C(CCSc1ccc(Cl)cc1)c1cccs1	CHX counter 12
Cc1cc(=O)oc2cc(OC(C)C(=O)NC3CCN(Cc4ccccc4)CC3)ccc12 (configuration not stated)	CHX counter 22
CC(C)(C)NC(=O)CC1C[C@H](C(=O)N2CCOCC2)[C@@]2(C)c3[nH]c4ccccc4c3CCN2C1=O (some centres not stated)	SARS PLpro yeast inconclusive (no result: CHX counter, Shiga toxin inh, NS1 function inh, LmPK inhibitor)
CN(C)CCCN=C(N)N	none (no result: CHX counter, Shiga toxin inh, LmPK inhibitor, Tb PYK inh, SARS PLpro yeast)
COc1ccccc1N1CCN(C(=O)c2ccc3c(c2)N(Cc2cc(C)ccc2C)C(=O)c2ccccc2S3(=O)=O)CC1	none (no result: CHX counter, Shiga toxin inh, NS1 function inh, LmPK inhibitor, SARS PLpro yeast)
COc1cccc(Cn2c(=O)c(-c3cccc(F)c3)nc3cncnc32)c1	none (no result: CHX counter, Shiga toxin inh, NS1 function inh, LmPK inhibitor, SARS PLpro yeast)
O=c1c(-c2c(O)cc(O)c3c(=O)cc(-c4ccc(O)cc4)oc23)c(-c2ccc(O)cc2)oc2cc(O)cc(O)c12	none
O=[N+]([O-])c1ccccc1Oc1ccccc1Cl	CHX counter 15, NS1 function inh inconclusive
CCCCc1ccc(NC(=O)OC)cc1	Shiga toxin inh 46
Cc1cc(N(CCO)CCO)ccc1N=Nc1cc(F)ccc1F	CHX counter 41, Shiga toxin inh 118 (no result: NS1 function inh)
O=C(O)CCC(=O)Nc1ccc(/C=C/C(=O)C2CC2)cc1	CHX counter 29
O=C(COc1cc2oc(=O)cc(-c3ccccc3)c2cc1Cl)NCCN1CCOCC1	none
CC(C(=O)N1CCCC1)N(c1ccccc1)S(C)(=O)=O (configuration not stated)	none (no result: Tb PYK inh)
Cc1c(Cl)cccc1Nc1ncccc1C(=O)O	none
COc1cccc(C(=O)NCc2cn3ccccc3n2)c1	none (no result: CHX counter, Shiga toxin inh, NS1 function inh, LmPK inhibitor, SARS PLpro yeast)
O=C(Nc1nc2c(s1)CCCC2)c1ccc(Br)o1	CHX counter 23.2, Shiga toxin inh 73.4, LmPK inhibitor inconclusive
O=C(Cc1ccccc1)Nc1nc(-c2cccs2)cs1	CHX counter 43, Shiga toxin inh 105
CC(C)c1ccc(-c2csc(NC(=O)c3cccs3)c2C(=O)O)cc1	Shiga toxin inh 34 (no result: NS1 function inh)
COc1ccc(CSc2nnc(-c3ccncc3)n2C)cc1F	Shiga toxin inh 70
Nc1nnn(Cc2ccccc2)n1	none
O=C(NCCS(=O)(=O)N1CCCCC1)c1ccccc1	none (no result: CHX counter, Shiga toxin inh, NS1 function inh, LmPK inhibitor)
CCOC(=O)C(C)On1c(-c2ccccc2)nc2ccc([N+](=O)[O-])cc21 (configuration not stated)	CHX counter 35, Shiga toxin inh 50
